Assay outcomes deposited in PubChem BioAssay by National Center for Advancing Translational Sciences (NCATS).
GAA inhib – qHTS Assay for Inhibitors of Human alpha-Glucosidase as a Potential Chaperone Treatment of Pompe Disease; Potency, µM (titrated, usually from 76.9 µM), without a hit: at the highest dose activity change, negative = inhibition, usual class: inhibitors; actives 0.005% (n = 200,000); purified human GAA, 4-MU-alpha-glucoside fluorescence; AID 1466, 2008; Lysosomal alpha-glucosidase (Homo sapiens), P10253;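 note: plate controls were uninhibited enzyme wells for no effect and no-enzyme background for full effect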
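Fluorescence at Ex 365/Em 440 nm from 4-methylumbelliferone reported enzyme activity after 20 min at room temperature. Reactions used 4 nM enzyme and 400 uM substrate at pH 5.0; curves fitted with the Hill equation.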
PKM2 activator – qHTS Assay for Activators of Human Muscle isoform 2 Pyruvate Kinase; Potency, µM (top dose mostly 57.5 µM), without a hit: at the highest dose activation, hits mostly activators; actives 0.34% (n = 260,000); Pyruvate kinase PKM (Homo sapiens), P14618; purified PKM2, Kinase-Glo ATP luminescence, activation; response scale: 0% is enzyme alone, no compound; note: nearly all actives have a fitted effect of over 55% in size
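Kinase-Glo luminescence reports ATP generated from ADP (0.1 mM) and PEP (0.5 mM) by purified hPK-M2 after 1 h at room temperature, pH 7.2 imidazole buffer; intermediate enzyme activity allows detecting inhibitors and activators.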
GALK inh – qHTS Assay for Inhibitors of Human Galactokinase (GALK); P51570; Purified GALK, Kinase-Glo residual ATP luminescence; Potency, µM (top dose mostly 57.5 µM), for inactives: top-dose activity change, negative = inhibition, most hits filed as inhibitors; actives 0.007% (n = 270,000); AID 1868, 2009
Target sequence (P51570 whole entry, looked up): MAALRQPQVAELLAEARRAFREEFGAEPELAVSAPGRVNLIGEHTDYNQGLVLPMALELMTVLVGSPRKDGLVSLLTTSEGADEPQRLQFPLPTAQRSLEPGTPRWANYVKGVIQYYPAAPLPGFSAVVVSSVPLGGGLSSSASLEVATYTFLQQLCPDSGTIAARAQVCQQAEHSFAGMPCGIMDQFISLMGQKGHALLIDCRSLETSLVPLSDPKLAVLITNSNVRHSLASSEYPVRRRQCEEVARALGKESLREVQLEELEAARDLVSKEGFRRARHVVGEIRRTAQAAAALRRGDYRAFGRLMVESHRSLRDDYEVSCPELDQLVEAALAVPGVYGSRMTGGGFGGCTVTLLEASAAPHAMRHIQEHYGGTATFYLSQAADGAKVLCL
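Human GALK (5 nM) with 35 uM ATP and 100 uM galactose in 20 mM HEPES pH 8.0, 5 mM MgCl2, 60 mM NaCl, 1 mM DTT, 0.01% BSA. After 1 h at room temperature, leftover ATP was read by Kinase-Glo Plus luminescence.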
GAA glycogen mod – qHTS Assay for Inhibitors and Activators of Human alpha-Glucosidase Cleavage of Glycogen. Potency, µM (titrated, usually from 76.4 µM), for inactives: at the highest dose activity change, negative = inhibition, hits mostly inhibitors. actives 0.38% (n = 300,000). recombinant GAA, glycogen substrate, Amplex Red glucose oxidase fluorescence. Lysosomal alpha-glucosidase (Homo sapiens), P10253;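 note: 0% = full enzyme reaction and -100% = no-enzyme basal signal; the screen sought inhibitors and activators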
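Natural-substrate format: glycogen cleavage by 4 nM human enzyme, glucose read by Amplex Red coupling (Ex 573, Em 610 nm). Normalized to enzyme and no-enzyme controls.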
aGlu spleen mod – qHTS Assay for Inhibitors and Activators of Human alpha-Glucosidase From Spleen Homogenate; Lysosomal alpha-glucosidase (Homo sapiens), P10253; human spleen homogenate, 4-MU-alpha-glucoside fluorescence; Potency, µM (titrated, usually from 79.9 µM), inactives show top-dose activity change, negative = inhibition, most hits filed as inhibitors; actives 0.006% (n = 240,000);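 note: 0% = enzyme with vehicle and -100% = no enzyme basal signal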
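Enzyme source: human spleen homogenate, 1 ug/well. Buffer 50 mM citric acid/K phosphate pH 5.0, 0.01% Tween-20. 4-MU-alpha-glucoside 1 mM; 37 C x 40 min; NaOH/glycine stop; fluorescence.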
Numbers without * were called inactive; ? = inconclusive; / = no result shown; [ ] = remark or other dose. Most compounds without a hit are left out; they make up all but 0.63% or so of the library. Calls come from the whole dose curve; as a rule, active = well fitted curve in the direction sought with a large enough effect; inconclusive = small, poorly fitted or top-dose-only effect, or another doubt; inactive = no such curve, though single readings can be large; an effect the other way counts as inactive or inconclusive. Unless noted, % is set by controls: 0 for no effect and ±100 for the full control effect; potency is the fitted concentration of half-maximal effect.

SMILES	GAA inhib	PKM2 activator	GALK inh	GAA glycogen mod	aGlu spleen mod
CC[C@H](C)[C@H](NC(=O)[C@H](CO)NC(=O)[C@H](C)NC(=O)[C@H](C)NC(=O)[C@H](CCC(N)=O)NC(=O)[C@H](CCCCN)NC(=O)[C@H](CCCN=C(N)N)NC(=O)[C@@H](N)CS)C(=O)N[C@@H](CCCCN)C(=O)N[C@H](C(=O)N[C@@H](C)C(=O)N[C@H](C(=O)N[C@@H](CO)C(=O)O)C(C)C)C(C)C	/	/	/	/	4%
CCOC(=O)Cn1c(=O)c2c(nc(N3CCOCC3)n2Cc2ccccc2)n(C)c1=O	/	/	/	14%[76.3 µM]	/
CCOc1cc(CNc2ccc(N(C)C)cc2)cc(Br)c1OCC(=O)NC(C)(C)C	?	-34%	0%	20µM*	-6%
CCc1ccc(CN(C(=O)Nc2cccc(Cl)c2)c2ccccn2)cc1	/	/	/	-10%[76.3 µM]	/
Cc1ccc(NC(=S)Nc2cccc3ccccc23)cc1	/	0%	3%	/	/
CCOc1cc2c3c(c1)C1(Nc4ccccc4S1)C(=O)N3C(C)(C)CC2C (centres undefined)	-7%	-4%	2%	35µM*	-1%
COc1ccc(N2C(=O)C(CC(=O)Nc3ccccc3)N(CCC3=CCCCC3)C2=O)cc1 (centres undefined)	/	/	/	6%[76.3 µM]	/
Cc1cccc(NC(=O)C(Cc2ccccc2)n2cccc2)c1C (centres undefined)	/	/	/	15%[76.3 µM]	/
c1ccc(Cn2ncc3c(NCc4ccco4)ncnc32)cc1	-5%	14µM*	5%	-10%	-5%
Cc1ccc(CNc2nc3ccccc3n3c(C)nnc23)cc1	/	/	/	11%[76.3 µM]	/
CNc1c(N)c(=O)oc2ccccc12	6%	-12%	0%	-4%	-8%
COC(=O)c1c(-c2cccs2)csc1NC(=O)COc1ccc(C(C)C)cc1	/	/	/	3%[76.3 µM]	/
COc1ccccc1CNC(=O)CCCCn1c(=O)c2ccccc2n(CC(=O)Nc2c(C)cc(C)cc2C)c1=O	/	/	/	2%[76.3 µM]	/
Cn1c2ccccc2c2cnn(CC(=O)Nc3cccc(F)c3)c(=O)c21	/	3%	0%	-11%	-3%
c1ccc2c(c1)ncn2Cc1nnc2sc(-c3ccncc3)nn12	-2%	8.9µM*	0%	3%	-6%
CCOC(=O)c1c(NC(=O)CCc2ccc(CC)o2)sc(C)c1C	-7%	?	2%	8%	0%
CCCCC(=O)NNC(=S)NC(=O)c1ccc(C)cc1	?	10%	-2%	-29%	-12%
CN(CCCC(=O)O)S(=O)(=O)c1ccc2c(c1)C(=O)c1cc(S(=O)(=O)N(C)CCCC(=O)O)ccc1-2	/	-11%	-2%	25µM*	/
CCC(C)(C)n1nnnc1C(c1ccc2ncccc2c1)N1CCN(c2nc3ccccc3s2)CC1 (centres undefined)	?	-1%	1%	-1%	-12%
COc1ccccc1COC(=O)N/C=C/c1ccco1	-19%	18µM*	-2%	6%	7%
Cc1ccccc1C(=O)NNc1ccc(-c2csnn2)cc1	-2%	-1%	3%	16µM*	6%
Cc1nnc2sc(SCc3ccccc3Cl)nn2c1=O	-4%	7.1µM*	0%	8%	1%
C/C=C\C=C\C(=O)N1CC2(CC(c3cccc(NC(=O)COc4ccc(Cl)cc4)c3)=NO2)C[C@H]1C(N)=O (some centres undefined)	/	16µM*	1%	6%	-2%
Cc1c(N=Cc2ccccn2)c(=O)n(-c2ccccc2)n1C	-6%	2%	-1%	13µM*	-12%
CCN(Cc1ccccc1)S(=O)(=O)c1ccc2c(c1)CC(C)N2C(=O)C1CCC1 (centres undefined)	/	/	/	-11%[76.3 µM]	/
SMILES	GAA inhib	PKM2 activator	GALK inh	GAA glycogen mod	aGlu spleen mod
Cc1ccc(S(=O)(=O)Nc2nc(C)c(NC(=O)OCCCl)s2)cc1	-4%	-8%	-1%	22µM*	-6%
CC(C)c1ccc(NC(=O)CN2C(=O)COc3ccc(S(=O)(=O)N4CCCCC4)cc32)cc1	/	/	/	16%[76.3 µM]	/
C/C(CCc1oc2c(Br)cc(Br)cc2c1-c1ccc(C)o1)=N\O	-5%	16µM*	-3%	-19%	2%
Cc1ccc(-n2ccn(CC(=O)c3ccc(F)cc3)c(=O)c2=O)cc1C	/	/	/	-8%[76.3 µM]	/
Cc1ccc2c(c1)N(C(=O)N1CCC(C(=O)NCc3ccccc3C)CC1)CC(C)O2 (centres undefined)	/	/	/	10%[76.3 µM]	/
CCOc1ccc(C(=O)N2CCN(c3cccc(C)c3C)CC2)cc1	-3%	14µM*	0%	-6%	6%
Cc1ccc(OCC(=O)Nc2ccc3nc(SCC(=O)N4CCCC4)sc3c2)cc1C	/	/	/	15%[76.3 µM]	/
Oc1cccc(/C=N/Nc2cc(N3CCCC3)nc(N3CCCC3)n2)c1	1%	1%	0%	-3%	-7%
COc1cc(C(=O)NCCCc2nc3ccccc3n2CC(C)C)cc(OC)c1OC	/	/	/	6%[76.3 µM]	/
CN=c1scc(C)n1/N=C/c1cc(Br)c(O)c(OC)c1	-2%	0%	0%	13%	-1%
Oc1ccc(/C=N/N2CCCCC2)c(O)c1	/	/	0%	11µM*	/
CCn1c(Cl)c(C=O)s/c1=N\S(=O)(=O)c1ccccc1	/	16µM*	-2%	10%	7%
O=S(=O)(Nc1ccc(-n2cccc2)cc1)c1ccccc1	5%	16µM*	-4%	0%	-2%
COc1ccc(Nc2nnc(-c3ccc(C)c(S(=O)(=O)N4CCOCC4)c3)c3ccccc23)cc1	/	/	/	6%[76.3 µM]	/
N#Cc1c(Cl)cccc1N1CCC(C(N)=O)CC1	/	-13%	5%	4.4µM*	11%
Nc1sc(-c2ccccc2)cc1C(=O)O	1%	7%	1%	25µM*	-1%
Cc1ccc2occ(/C=N/NC(=O)c3ccc(O)cc3)c(=O)c2c1	/	2%	-10%	-10%[76.3 µM]	/
Cc1cc(C)c2nc(SCC(=O)Nc3cc(C)on3)c(C#N)cc2c1	/	1.1µM*	15%	/	/
CCc1nc(Sc2nnnn2-c2ccccc2)c2c3c(sc2n1)CCCC3	0%	10µM*	-3%	0%	6%
CCc1ccc(NC(=O)C(=O)NCC(c2cccnc2)N2CCN(Cc3ccccc3)CC2)cc1 (centres undefined)	/	/	/	-1%[76.3 µM]	/
Cc1c(C(=O)N(Cc2ccc(N(C)C)cc2)CC2CCCO2)oc2ccc(Br)cc12 (centres undefined)	/	/	/	3%[76.3 µM]	/
C=CC[n+]1c(-c2ccc(OC)c(OC)c2)csc1NNC(=O)Nc1ccccc1	-4%	-12%	2%	32µM*	5%
COc1ccc(S(=O)(=O)Nc2ccc(S(=O)(=O)Nc3nccs3)cc2)cc1	/	13µM*	-3%	5%	/
Cc1cccn2c(=O)c(C=Nc3c(C)n(C)n(-c4ccccc4)c3=O)c(N3CCCC3)nc12	-2%	3%	3%	11µM*	-3%
CCOc1ccc(NC(=O)c2cnn(-c3ccc(C)c(C)c3)c2C2CCN(C(=O)OC(C)(C)C)CC2)cc1	/	/	/	20%[76.3 µM]	/
Cc1ccc(O)c(Nc2c3ccccc3nc3ccccc23)c1	/	/	3%	11µM*	/
NC(=S)N=Nc1ccc(NN=C(N)N)cc1	/	-1%	/	40µM*	/
O=S(=O)(c1ccc(-c2csc(=Nc3ccc(OC(F)(F)Cl)cc3)n2CCCO)cc1)N1CCCC1	/	/	/	-17%[76.3 µM]	/
CCn1cc2nc(SCC(=O)Nc3cc(OC)ccc3OC)n(Cc3ccc(Cl)cc3)c(=O)c2n1	/	/	/	-10%[76.3 µM]	/
